Laboratory results: PMC5540273 (PLoS ONE, 2017)

Test system: ANKK1
Settings: concentration: 1 μM, replicates: in singlicate; n = 1
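Also: KINOMEscan kinase panel screen.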

Point of comparison: `Fc1cc(Cl)ccc1Nc1ccnc2cc(-c3ccc(CN4CCOCC4)o3)ccc12` [GW560109], “%Inh” value 16%. Against it:
- COc1ccc(NC(=O)c2ccoc2)cc1-c1ccc(C(=O)NCC2CC2)cc1 [GW810437] — lower, 7%
- CC(=O)Nc1cn2nc(Oc3cccc(NC(=O)c4cccc(C(F)(F)F)c4)c3)ccc2n1 — lower, 0%
- Cc1ccc(C)c(NC(=O)Nc2ccc(C)c(-c3ccc(C(=O)Nc4ccncc4)cc3)c2)c1 [GSK1398473] — lower, 0%
- CN(C)c1ncnc2nc[nH]c12 [SKF-31736] — lower, 0%
- Cc1ccc(O)cc1Nc1ccnc2cc(-c3ccc(CN4CCCCC4)o3)ccc12 [GW557777] — lower, 0%
- Cl.Cl.NCC(NC(=O)c1cc(-c2cccnc2)c(-c2ccnc3[nH]ccc23)s1)c1ccccc1 (centres unmarked) [GSK1323434] — lower, 0%
- CC(C)NCC(Cc1ccccc1)NC(=O)c1cc(Br)c(-c2ccnc3[nH]ccc23)s1.Cl.Cl (centres unmarked) [GSK1383281] — higher, 17%
- COc1cccc(NC(=O)NCCNc2ccnc(Nc3ccc(F)cc3)n2)c1 [GSK1379879] — lower, 14%
- Cc1cc(-c2ccnc(Nc3cccc(C#N)c3)n2)cc(C)c1O [GSK1440913] — lower, 9%
- Cc1ccc(O)cc1Nc1ccnc2ccc(C(C)(C)C)cc12 [GW856805] — lower, 7%
- O=C(Nc1n[nH]c2nc(-c3ccccc3)ccc12)C1CC1 [SB-708999] — higher, 63%
- Cl.Cl.NC(CNC(=O)c1cc(Br)c(-c2ccnc3[nH]ccc23)s1)c1ccccc1 (centres unmarked) [GSK1322949] — higher, 38%
- Cn1cc(-c2cnc(N)c3c(-c4ccc5c(c4)CCN5C(=O)Cc4ccccc4)csc23)cn1 [GSK2593074] — lower, 0%
- O=C1NC(=O)C(c2ccccc2Cl)=C1Nc1cccc(Cl)c1 [SB-342409] — lower, 0%
- COc1ccc(C2=C(Nc3cccc(O)c3)C(=O)NC2=O)cc1 [SB-390766] — higher, 32%
- CN(C)CCNS(=O)(=O)c1ccc(-c2ccnc3[nH]ccc23)cc1 [GSK977620] — lower, 0%
- CC(C)c1nc(-c2cccc(NS(=O)(=O)c3c(F)cccc3F)c2)c(-c2ccnc(Nc3ccc(N4CCOCC4)nc3)n2)s1.Cl [GSK1723980] — lower, 5%
- CCn1cnc2c(NCc3ccccc3)ncnc21 [SKF-96418] — lower, 0%
- COC(=O)Nc1nc2cc(Oc3ccc(NC(=O)Nc4cccc(SC)c4)cc3)ccc2[nH]1.Cl [GW697999] — lower, 10%
- O=C(Nc1n[nH]c2nc(-c3cccc(O)c3)ccc12)C1CC1 [SB-711805] — lower, 0%
- CN(c1ccc(F)c(NC(=O)c2cccc(OC(C)(C)C#N)c2Cl)c1)c1ccc2nc(NC(=O)C3CC3)sc2n1 — lower, 0%
- Cc1nn2c(=O)cc(N3CCO[C@H](C)C3)nc2n1Cc1cccc(Cl)c1Cl [GSK2373693] — lower, 0%
- Cl.O=C(Nc1ccc(Oc2ccc3[nH]c(NC(=O)c4ccco4)nc3c2)cc1)Nc1cc(C(F)(F)F)ccc1F [GW683134] — lower, 1%
- N#CC1(c2cccc(C(=O)Nc3cccc(Oc4ccc5nc(NC(=O)C6CC6)sc5n4)c3)c2)CC1 — lower, 0%
- COC(=O)Nc1nc2ccc(Oc3ccc(CC(=O)Nc4cc(C(F)(F)F)ccc4F)cc3)cc2[nH]1 [GW680903] — lower, 1%
- O=C(Nc1n[nH]c2nc(-c3ccccc3O)ccc12)C1CC1 [SB-711880] — lower, 0%
- CNc1nccc(-c2ccc3c(N)n[nH]c3c2)n1 [GSK2206003] — higher, 33%
- O=C(Nc1n[nH]c2cc(-c3cccs3)ccc12)C1CC1 [SB-731284] — higher, 45%
- CC(C)(C)c1ccc(C(=O)Nc2cn3cc(-n4ccnc4)ccc3n2)cc1 — higher, 82%
- Cc1ccc(Nc2ccnc(Nc3ccc(C)c(F)c3)n2)cc1O.Cl [GW582868] — lower, 0%
- Nc1cccc(-c2ccc3c(N)n[nH]c3c2)c1 [GSK2193613] — the same, 16%
- Nc1ncnc2scc(-c3ccc(NC(=O)Cc4cc(F)ccc4F)cc3)c12.O=C(O)C(F)(F)F [SB-731254-M] — higher, 49%
- COc1cccc(-c2nc(-c3ccccc3)[nH]c2-c2ccncc2)c1 [SB-610250] — lower, 0%
- Cc1cccc(Nc2nc(NCCN)ncc2C(N)=O)c1 [GSK1292139] — higher, 94.9%
- CN1CCN(Cc2ccc(NC(=O)Nc3ccc(N(C)c4ccnc(Nc5ccc(CS(C)(=O)=O)cc5)n4)cc3)cc2)CC1.Cl [GW827654] — higher, 80%
- CN(c1ccc(NC(=O)Nc2cccc(Cl)c2)cc1)c1ccnc(N)n1.Cl [GW830707] — lower, 0%

Test system: T1, ARK5
T1 construct: gene NUAK1
Settings: concentration: 1 μM, replicates: in singlicate; n = 1

Point of comparison: `O=C(Nc1n[nH]c2cc(-c3cccs3)ccc12)C1CC1` [SB-731284], “%Inh” value 0%. Against it:
- COc1ccc(NC(=O)c2ccoc2)cc1-c1ccc(C(=O)NCC2CC2)cc1 [GW810437] — the same, 0%
- CC(=O)Nc1cn2nc(Oc3cccc(NC(=O)c4cccc(C(F)(F)F)c4)c3)ccc2n1 — higher, 12%
- Cc1ccc(C)c(NC(=O)Nc2ccc(C)c(-c3ccc(C(=O)Nc4ccncc4)cc3)c2)c1 [GSK1398473] — higher, 17%
- CN(C)c1ncnc2nc[nH]c12 [SKF-31736] — the same, 0%
- Cc1ccc(O)cc1Nc1ccnc2cc(-c3ccc(CN4CCCCC4)o3)ccc12 [GW557777] — the same, 0%
- Cl.Cl.NCC(NC(=O)c1cc(-c2cccnc2)c(-c2ccnc3[nH]ccc23)s1)c1ccccc1 (centres unmarked) [GSK1323434] — the same, 0%
- CC(C)NCC(Cc1ccccc1)NC(=O)c1cc(Br)c(-c2ccnc3[nH]ccc23)s1.Cl.Cl (centres unmarked) [GSK1383281] — higher, 62%
- COc1cccc(NC(=O)NCCNc2ccnc(Nc3ccc(F)cc3)n2)c1 [GSK1379879] — higher, 16%
- Cc1cc(-c2ccnc(Nc3cccc(C#N)c3)n2)cc(C)c1O [GSK1440913] — higher, 23%
- Cc1ccc(O)cc1Nc1ccnc2ccc(C(C)(C)C)cc12 [GW856805] — the same, 0%
- O=C(Nc1n[nH]c2nc(-c3ccccc3)ccc12)C1CC1 [SB-708999] — higher, 8%
- Cl.Cl.NC(CNC(=O)c1cc(Br)c(-c2ccnc3[nH]ccc23)s1)c1ccccc1 (centres unmarked) [GSK1322949] — the same, 0%
- Cn1cc(-c2cnc(N)c3c(-c4ccc5c(c4)CCN5C(=O)Cc4ccccc4)csc23)cn1 [GSK2593074] — higher, 3%
- O=C1NC(=O)C(c2ccccc2Cl)=C1Nc1cccc(Cl)c1 [SB-342409] — higher, 14%
- COc1ccc(C2=C(Nc3cccc(O)c3)C(=O)NC2=O)cc1 [SB-390766] — the same, 0%
- CN(C)CCNS(=O)(=O)c1ccc(-c2ccnc3[nH]ccc23)cc1 [GSK977620] — higher, 39%
- CC(C)c1nc(-c2cccc(NS(=O)(=O)c3c(F)cccc3F)c2)c(-c2ccnc(Nc3ccc(N4CCOCC4)nc3)n2)s1.Cl [GSK1723980] — higher, 1%
- CCn1cnc2c(NCc3ccccc3)ncnc21 [SKF-96418] — the same, 0%
- COC(=O)Nc1nc2cc(Oc3ccc(NC(=O)Nc4cccc(SC)c4)cc3)ccc2[nH]1.Cl [GW697999] — the same, 0%
- O=C(Nc1n[nH]c2nc(-c3cccc(O)c3)ccc12)C1CC1 [SB-711805] — the same, 0%
- CN(c1ccc(F)c(NC(=O)c2cccc(OC(C)(C)C#N)c2Cl)c1)c1ccc2nc(NC(=O)C3CC3)sc2n1 — the same, 0%
- Cc1nn2c(=O)cc(N3CCO[C@H](C)C3)nc2n1Cc1cccc(Cl)c1Cl [GSK2373693] — the same, 0%
- Cl.O=C(Nc1ccc(Oc2ccc3[nH]c(NC(=O)c4ccco4)nc3c2)cc1)Nc1cc(C(F)(F)F)ccc1F [GW683134] — higher, 12%
- N#CC1(c2cccc(C(=O)Nc3cccc(Oc4ccc5nc(NC(=O)C6CC6)sc5n4)c3)c2)CC1 — the same, 0%
- COC(=O)Nc1nc2ccc(Oc3ccc(CC(=O)Nc4cc(C(F)(F)F)ccc4F)cc3)cc2[nH]1 [GW680903] — higher, 7%
- O=C(Nc1n[nH]c2nc(-c3ccccc3O)ccc12)C1CC1 [SB-711880] — the same, 0%
- CNc1nccc(-c2ccc3c(N)n[nH]c3c2)n1 [GSK2206003] — the same, 0%
- CC(C)(C)c1ccc(C(=O)Nc2cn3cc(-n4ccnc4)ccc3n2)cc1 — higher, 2%
- Cc1ccc(Nc2ccnc(Nc3ccc(C)c(F)c3)n2)cc1O.Cl [GW582868] — higher, 40%
- Fc1cc(Cl)ccc1Nc1ccnc2cc(-c3ccc(CN4CCOCC4)o3)ccc12 [GW560109] — higher, 4%
- Nc1cccc(-c2ccc3c(N)n[nH]c3c2)c1 [GSK2193613] — the same, 0%
- Nc1ncnc2scc(-c3ccc(NC(=O)Cc4cc(F)ccc4F)cc3)c12.O=C(O)C(F)(F)F [SB-731254-M] — higher, 2%
- COc1cccc(-c2nc(-c3ccccc3)[nH]c2-c2ccncc2)c1 [SB-610250] — the same, 0%
- Cc1cccc(Nc2nc(NCCN)ncc2C(N)=O)c1 [GSK1292139] — higher, 64%
- CN1CCN(Cc2ccc(NC(=O)Nc3ccc(N(C)c4ccnc(Nc5ccc(CS(C)(=O)=O)cc5)n4)cc3)cc2)CC1.Cl [GW827654] — higher, 8%
- CN(c1ccc(NC(=O)Nc2cccc(Cl)c2)cc1)c1ccnc(N)n1.Cl [GW830707] — the same, 0%
